Unmarked numbers belong to inactive results. The source made the active and inactive calls. Calls come from the whole dose curve; as a rule, active = well fitted curve in the direction sought with a large enough effect in the repeat runs; inconclusive = weak or mixed curves; inactive = flat fitted curve, though single readings scatter.
Test: qHTS assay to test for compound auto fluorescence at 535 nm (green) in HepG2 cell free culture (AID 720686)
Conditions: Cell-free medium, green autofluorescence 485/535 nm; series mostly up to 91.3 µM
Description: U.S. Tox21 Program National Center for Advancing Translational Sciences [NCATS] NIH Chemical Genomics Center [NCGC] U.S. Environmental Protection Agency [EPA] National Institutes of Environmental Health Sciences [NIEHS] National Toxicology Program [NTP] U.S. Food and Drug Administration [FDA] Tox21 Assay Overview: Compound auto fluorescence often interferes with screening of the compound library against various biological targets and signaling pathways. Some of these compounds may have fluorophoric properties. Such properties may interfere with the assay outputs resulting in false positives and/or negatives. To decrease such complications and ensure the compound activities are relevant in terms of biological response, the Tox21 10K compound library was screened for auto fluorescence. From the fluorophores used as reporter signals in our screening assays, the auto fluorescence equivalencies of compounds against three fluorophores have been evaluated: Triamterene, Fluorescein and Rose Bengal sodium for blue, green and red fluorescence, respectively. The fluorescence intensities were measured using Excitation/Emission wavelengths at 405/460nm, 485/535nm and 540/590nm for blue, green and red labels, respectively. This assay includes the green fluorescence data.
Tox21 Assay Protocol Summary: 5 uL of culture medium (MEM containing 10% FBS) per well was dispensed into black wall/clear bottom 1536-well plates using a Multidrop Combi Dispenser (ThermoFisher Scientific, Waltham, MA). After 23 nL compound or DMSO vehicle was transferred into assay plate by a pintool work station (Kalypsys, San Diego, CA), fluorescence intensities in the assay plates were measured by an Envision (PerkinElmer, Shelton, CT) plate reader using three labels for measuring blue, green and red fluorescence at […] 460, 535 and 590nm respectively.
% is set by controls: 0 for no effect and ±100 for the full control effect.

Row | Compound | outcome | fluorescence, % of fluorescein control
1 | O=C(O)c1cccnc1C(=O)O | inactive | –
2 | CCOC(=N)CC(=O)OCC | inactive | –
3 | Nc1ccc(Cl)cc1[N+](=O)[O-] | inactive | –
4 | COCc1c(C(C)C)nc(C(C)C)c(/C=C/[C@@H](O)C[C@@H](O)CC(=O)O)c1-c1ccc(F)cc1 | inactive | –
5 | Oc1cc(O)c(Cl)cc1Cl | inactive | –
6 | O=C(O)Cc1ccc(-c2ccccc2)cc1 | – | -0.0983% [at 18.6 µM]
7 | CC(C)C(=O)O | inactive | –
8 | O=C(CCCN1CCC(O)(c2ccc(Br)cc2)CC1)c1ccc(F)cc1 | – | -0.0224% [at 18.6 µM]
9 | ON(Cc1ccccc1)Cc1ccccc1 | inactive | –
10 | Cc1ccc(/C=N/n2c(-c3ccccc3)csc2=S)cc1 | inactive | –
11 | C=CC(C)=CCC=C(C)C | inactive | –
12 | OCC1CC=CCC1 (stereo not given) | inactive | –
13 | CCOC(=O)/C=C/C(=O)O | inactive | –
14 | CCn1cc(C(=O)O)c(=O)c2cc(F)c(N3CCNCC3)nc21 | – | -0.0379% [at 18.6 µM]
15 | CCCCC/C(=C\c1ccccc1)CO | inactive | –
16 | CC(C)(O)c1ccccc1CC[C@@H](SCC1(CC(=O)O)CC1)c1cccc(/C=C/c2ccc3ccc(Cl)cc3n2)c1 | inactive | –
17 | Cc1nc2ccccc2s1 | inactive | –
18 | CCC(C)(O)CCC=C(C)C (stereo not given) | inactive | –
19 | CCOc1cc(N)c(Cl)cc1C(=O)NCC1CN(Cc2ccc(F)cc2)CCO1 (stereo not given) | inactive | –
20 | CC1=CC(O)CC(C)(C)C1 (stereo not given) | inactive | –

Row | Compound | outcome | fluorescence, % of fluorescein control
21 | CCOC(=O)c1ccccc1C | inactive | –
22 | COc1cc2c(N3CCN(C(=O)Nc4ccc(OC(C)C)cc4)CC3)ncnc2cc1OCCCN1CCCCC1 | inactive | –
23 | CCCCCCOC(=O)C(C)C | inactive | –
24 | CCCCOC(=O)CCS | inactive | –
25 | Cc1cc(S(=O)(=O)O)ccc1N=Nc1c(O)ccc2ccccc12 | inactive | –
26 | O=C(O)c1cccc(O)c1 | inactive | –
27 | C=CC(=C)CCCC(C)(C)OC(C)=O | inactive | –
28 | CC(=O)Oc1ccc(C(=C2CCCCC2)c2ccc(OC(C)=O)cc2)cc1 | inactive | –
29 | CC1CN(c2cc3c(cc2F)c(=O)c(C(=O)O)cn3-c2ccc(F)cc2F)CCN1 (stereo not given) | inactive | –
30 | CC(C)(C)C(=O)C(Oc1ccc(Cl)cc1)n1ccnc1 (stereo not given) | inactive | –
31 | CN(C)C(=O)Nc1ccc(Oc2ccc(Cl)cc2)cc1 | inactive | –
32 | CNCCCC1c2ccccc2C=Cc2ccccc21 | – | -0.0217% [at 18.6 µM]
33 | COC(OC)(C(=O)c1ccccc1)c1ccccc1 | inactive | –
34 | CC(C)=CC=O | inactive | –
35 | CC1C2CC(CC2C2CCCC(O)C2)C1(C)C (stereo not given) | inactive | –
36 | CCC(C)=O | inactive | –
37 | CC(=O)Oc1ccc2c(c1)CC[C@@H]1[C@@H]2CC[C@]2(C)[C@@H](O)CC[C@@H]12 | inactive | –
38 | CC(C)CCCCCOC(=O)CCCCC(=O)OCCCCCC(C)C | inactive | –
39 | Cc1oc(C)c(C(=O)Nc2ccccc2)c1C | inactive | –
40 | CCC(C)(C)C1CCC(O)CC1 (stereo not given) | inactive | –

From PubChem BioAssay (Tox21)
